Source: PubChem
Most compounds without a hit are left out; they make up all but 12% or so of the library.
Gal4-VP16 FLuc: counter-screen for ROR gamma inhibitors: Gal4-VP16 reporter | Drosophila S2 Gal4-VP16 UAS-luciferase, luminescence, 20 h | Potency, µM (titrated, usually from 53.6 µM), hits mostly inhibitors | 310,000 tested, 3.5% active;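 further: Gal4-VP16 expression switched on by copper sulfate through the metallothionein promoter; nearly all actives have a fitted effect of over 50% in size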
PLK1 PBD block: inhibitors of human PLK1 polo-box domain binding. Plk1 PBD binding of FITC phosphopeptide, fluorescence polarization. 360,000 tested, 2.8% active. Potency, µM, hits mostly inhibitors; further: series mostly up to about 57 µM; nearly all actives have a fitted effect of over 65% in size
Target sequence (P53350 whole entry, looked up, the tested form may be a part): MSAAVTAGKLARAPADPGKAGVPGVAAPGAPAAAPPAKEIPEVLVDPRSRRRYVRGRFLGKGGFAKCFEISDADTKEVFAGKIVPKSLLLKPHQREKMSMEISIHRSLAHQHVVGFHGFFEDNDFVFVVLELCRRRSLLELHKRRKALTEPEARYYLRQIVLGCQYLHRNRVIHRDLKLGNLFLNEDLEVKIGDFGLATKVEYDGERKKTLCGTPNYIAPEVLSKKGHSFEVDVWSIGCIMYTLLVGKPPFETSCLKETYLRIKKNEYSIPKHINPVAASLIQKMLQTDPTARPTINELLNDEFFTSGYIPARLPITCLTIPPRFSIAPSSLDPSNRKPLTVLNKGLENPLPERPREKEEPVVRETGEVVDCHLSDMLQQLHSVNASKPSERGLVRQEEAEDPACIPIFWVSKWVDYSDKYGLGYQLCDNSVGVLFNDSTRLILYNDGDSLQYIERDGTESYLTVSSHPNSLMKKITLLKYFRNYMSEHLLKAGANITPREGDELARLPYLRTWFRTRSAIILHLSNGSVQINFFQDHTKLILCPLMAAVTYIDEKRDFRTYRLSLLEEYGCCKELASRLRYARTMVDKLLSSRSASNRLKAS
ALDH1A1 inh: inhibitors of human aldehyde dehydrogenase 1A1. 220,000 tested, 7.3% active. Potency, µM (highest dose often 75.3 µM), most hits filed as inhibitors. P00352. AID 1030. Purified ALDH1A1, NADH fluorescence, propionaldehyde substrate; active means well fitted inhibition curve with a large enough effect, not every such curve was filed as active; inconclusive means small, poorly fitted or top-dose-only effect, or another doubt; inactive means no such curve, though single readings can be large or run the other way
RORg inh: ROR gamma (mouse) transcription inhibition. Potency, µM (highest dose often 53.6 µM), actives largely listed as inhibitors. Drosophila S2 Gal4-RORgamma UAS-luciferase reporter, 20 h. P51450. 310,000 tested, 5.4% active; further: nearly all actives have a fitted effect of over 60% in size
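Luciferase reporter read in Schneider cells carrying Gal4-RORγ (mouse) and UAS-Photinus luciferase; cells given compound 1 h before 700 uM copper sulfate induction, then incubated 20 h at ambient temperature.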
Sfp PPTase inh: blocks B. subtilis Sfp PPTase activity. AID 1490. 310,000 tested, 3.5% active. Q9F4F7. Biochemical Sfp PPTase activity, qHTS. Potency, µM, hits mostly inhibitors;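 further: the enzyme is Sfp with the accession as filed and its product quenches rhodamine fluorescence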
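Reaction rates are the 30-min fluorescence difference (ex 525, em 598 nm) in wells containing 15 nM Sfp, 5 uM rhodamine-CoA and 12.5 uM BHQ-2-YbbR at pH 7.6 with 10 mM MgCl2.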
Of the large screens only hits and unclear results are named; the others gave an inactive call. Unless noted, the call rests on the fitted dose curve; in most records, active means well fitted curve in the direction sought with a large enough effect; inconclusive means small, poorly fitted or top-dose-only effect, or another doubt; inactive means no such curve, though single readings can be large; an effect the other way counts as inactive or inconclusive.

O=[N+]([O-])c1cccc(CN2C(COCc3ccccc3)CCC=CS2(=O)=O)c1 (stereo not drawn)	none (no result: PLK1 PBD block, ALDH1A1 inh)
COC(=O)NC(c1cccc(C)c1)[C@]1(C(C)=O)CCOC1=O (stereo partly drawn)	ALDH1A1 inh inconclusive (no result: PLK1 PBD block)
O=C(O)CCC[C@H](O)\C=C/C=C/C=C/[C@H](O)C/C=C\CCCCCO	RORg inh inconclusive (no result: PLK1 PBD block)
CN1C(=O)NC(c2cccc([N+](=O)[O-])c2)C2=C1CC(C)(C)CC2=O (stereo not drawn)	none (no result: ALDH1A1 inh)
COCC(=O)Oc1c(Sc2ccccc2[N+](=O)[O-])c(C)nn1C(C)(C)C	PLK1 PBD block 11.9µM, ALDH1A1 inh 8.91µM, Sfp PPTase inh inconclusive
Cc1c(CCOC(=O)CC23CC4CC(CC(C4)C2)C3)sc[n+]1CC(=O)c1ccccc1	Gal4-VP16 FLuc 4.47µM, ALDH1A1 inh inconclusive, RORg inh inconclusive, Sfp PPTase inh 79.4µM
Cc1ccc2[nH]c3c(N4CCN(Cc5ccccc5)CC4)ncnc3c2c1	Gal4-VP16 FLuc 3.55µM, ALDH1A1 inh inconclusive, RORg inh inconclusive
O=C(Cc1cnc2ncnn2c1)N1CCc2c([nH]c3ccccc23)C1c1ccccc1F (stereo not drawn)	ALDH1A1 inh 4.5µM
N#CCSc1n[nH]c2nc3c(c(=O)n12)C1(CCCCC1)Cc1ccccc1-3	PLK1 PBD block inconclusive, Sfp PPTase inh 50.1µM (no result: ALDH1A1 inh)
CC(C)C[C@H]1CN(CCCC[C@H]2CNC(=O)C(=O)N2CCC2CCCCC2)C(=O)C(=O)N1CCc1ccccc1	none (no result: Gal4-VP16 FLuc, ALDH1A1 inh, RORg inh, Sfp PPTase inh)
COc1ccc(CCCc2nnc(SCC(=O)NN)o2)cc1	ALDH1A1 inh 7.9µM
CSc1nc2ncncc2[nH]1	none (no result: Gal4-VP16 FLuc, ALDH1A1 inh, RORg inh, Sfp PPTase inh)
Cc1ccc(O)c(-c2cc(C(F)(F)C(F)F)[nH]n2)c1	none
O=C(CSC(=S)N1CCOCC1)Nc1nccs1	none (no result: ALDH1A1 inh)
COc1ccc2ccccc2c1C1CC(=O)N2CN(Cc3ccco3)CSC2=C1C#N (stereo not drawn)	Gal4-VP16 FLuc inconclusive, PLK1 PBD block 19µM, ALDH1A1 inh 22µM, RORg inh 10µM, Sfp PPTase inh 5.6µM
CCOc1ccccc1-n1nnnc1SCc1nc2ccccc2s1	ALDH1A1 inh 10µM
Cc1ccc(-n2nnnc2SCn2nnc3ccccc3c2=O)c(C)c1	Gal4-VP16 FLuc 7.1µM, RORg inh inconclusive
CCNC(=O)COc1ccc(CC)cc1	none
COc1ccccc1C(=O)NC(=S)N1CCCc2ccccc21	Gal4-VP16 FLuc inconclusive, ALDH1A1 inh 3.2µM, RORg inh 7.9µM, Sfp PPTase inh 50µM
CCOC(=O)C1=C(C)Nc2ccc(C)cc2S1	PLK1 PBD block inconclusive, Sfp PPTase inh 50µM
Cc1ccc(S(=O)(=O)/N=C(/c2ccc(F)cc2)N2CCCC2)cc1	none
O=S1(=O)N[C@@H](Cc2ccccc2)COc2cc(Br)ccc21	none (no result: Gal4-VP16 FLuc, ALDH1A1 inh, RORg inh, Sfp PPTase inh)
COc1ccc(S(=O)(=O)NCc2ccc(C(=O)NCCCN3CC(C)CC(C)C3)cc2)cc1 (stereo not drawn)	PLK1 PBD block 26.7µM (no result: ALDH1A1 inh)
COc1cccc([C@@H]2Oc3ccc(OC)cc3C[C@H]2OC(=O)N[C@H](C)C2CCCCC2)c1	none (no result: PLK1 PBD block)
CCC(C)(C)n1nnnc1C(c1cc2ccc(OC)cc2[nH]c1=O)N1CCc2ccccc2C1 (stereo not drawn)	PLK1 PBD block inconclusive, ALDH1A1 inh inconclusive, RORg inh inconclusive, Sfp PPTase inh 4.47µM
COC(=O)N1CCC2(CC1)CN(c1cccc(-c3ccccc3)c1)C2	ALDH1A1 inh inconclusive, Sfp PPTase inh 79µM (no result: PLK1 PBD block)
O=C1c2ccccc2C(O)(O)[C@@]1(O)[C@]1(O)C(=O)c2ccccc2C1(O)O	ALDH1A1 inh 0.25µM (no result: Gal4-VP16 FLuc, PLK1 PBD block, RORg inh, Sfp PPTase inh)
COC(=O)C1=CN(c2ccc(F)cc2)C=C(C(=O)OC)C1c1ccc(O)cc1	none (no result: ALDH1A1 inh)
COc1cc(CNc2ccc(C)c(C)c2)cc(OC)c1OC	ALDH1A1 inh 8.9µM, Sfp PPTase inh inconclusive
O=C(Nc1ccccc1)C1=C(O)CC(c2ccc(Cl)cc2)N2CCN=C12 (stereo not drawn)	ALDH1A1 inh 14.1µM, RORg inh inconclusive
Cc1ccc(NC(=O)CN(C)S(=O)(=O)c2cccs2)cc1C	Gal4-VP16 FLuc 7.94µM, ALDH1A1 inh inconclusive, RORg inh inconclusive
COC(=O)c1ccnc(/C=N/O)c1	Sfp PPTase inh 50µM
Cc1cc(C(=O)Nc2sc3c(c2C#N)CCC(C(C)(C)C)C3)no1 (stereo not drawn)	ALDH1A1 inh inconclusive
Cn1c(=O)c2c(nc(Oc3ccc4c(c3)OCO4)n2Cc2ccc(Cl)cc2)n(C)c1=O	none
Cc1ccc(Nc2nc(-c3ccc(C)cc3)c(CC(=O)O)s2)cc1	ALDH1A1 inh inconclusive, RORg inh inconclusive
CCNc1ncc2nc(-c3ccccc3)c(=O)n(CCC#N)c2n1	ALDH1A1 inh inconclusive (no result: PLK1 PBD block)
Clc1ccccc1-c1ccc2ncnc(NCCN3CCOCC3)c2c1	none (no result: PLK1 PBD block)
Cc1ccc(NC(=O)COC(=O)c2ccc(-n3cccn3)cc2)cc1C	none (no result: Gal4-VP16 FLuc, ALDH1A1 inh, RORg inh, Sfp PPTase inh)
O=C(Nc1ccccn1)c1ccc2nc(-c3ccccc3)c(-c3ccccc3)nc2c1	ALDH1A1 inh 11µM (no result: PLK1 PBD block)
